Experiment [1] can be described thus: Cell Viability - NIH 3T3 (AID 541).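 Further: cells exposed to compound for 40 hours; plate controls were DMSO alone for no effect and tamoxifen positive control for full effect; nearly all actives have a fitted effect of over 25% in size.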 The note with it: NIH 3T3 cell viability, qHTS; activity change, negative = cytotoxicity: at 92.2 µM (top of the series). In outline:
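In this cytotoxicity screen, acute toxicity is scored as an ATP drop measured by CellTiter-Glo in NIH 3T3 fibroblasts following a 40 hr, 37 °C incubation with compound.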
(In general: qHTS replaces the single test concentration by a dilution series.)

Experiment [2] can be described thus: Cell Viability - H-4-II-E (AID 543).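 Further: cells exposed to compound for 40 hours; on the % scale 0 is the no-effect control and ±100 the full control effect; nearly all actives have a fitted effect of over 35% in size.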 In outline: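 AC50 from Hill-modelled qHTS concentration-response curves. H-4-II-E rat hepatoma cells in complete medium, 40 hr exposure at 37 °C, viability by CellTiter-Glo ATP luminescence.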
A short description of experiment [3]: MultiTox-Fluor Cytotoxicity Assay - LYMP1-001 - Live Cells (AID 947).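 Further: 0% = DMSO only and full inhibition = tetraoctylammonium bromide control.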
A short description of experiment [4]: Cell Viability - LYMP2-018 (AID 985).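 Further: plate controls were DMSO only for no effect and tetraoctylammonium bromide at 92 µM for full effect; nearly all actives have a fitted effect of over 50% in size.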 In outline:
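In this qHTS viability assay, cells are treated for 24 hr and cellular ATP is quantified by luciferase-based luminescence, with tetraoctylammonium bromide as positive control.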

The target of experiment [5] is Glucocorticoid receptor (Homo sapiens) (UniProt P04150). Kind of experiment: qHTS assay for small molecule agonists of glucocorticoid receptor signaling (AID 588532; active means well fitted curve in the direction sought with a large enough effect in the signal ratio, with a control signal flat; the % refers to the signal ratio;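 further: 100% = dexamethasone at 0.1 µM and 0% = DMSO only wells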). To be noted: HeLa MMTV-bla, beta-lactamase ratio, agonist, 18 h; stronger effect = higher value; percent of dexamethasone control, DMSO zero. In outline:
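MMTV-bla HeLa beta-lactamase reporter cells in 1% charcoal/dextran FBS medium, compounds up to 92 uM for 18 h at 37 C, CCF4 readout; normalized to 0.1 uM dexamethasone (100%), EC50 and efficacy from Hill fits.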

For experiment [6] the target is unchanged. Nature of the experiment: qHTS assay for small molecule antagonists of glucocorticoid receptor signaling (AID 588533; active means well fitted inhibition curve with a large enough effect in the signal ratio, with a control signal flat, not every such curve was filed as active; the % refers to the signal ratio;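 further: cells stimulated with 2 nM dexamethasone as agonist; on the % scale 0 is the no-effect control and ±100 the full control effect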). In outline: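 Antagonist-mode qHTS: compound titrations added to GRE-bla HeLa cells, then dexamethasone 2 nM final; 18 h, 37 C. CCF4 FRET fluorescence normalized to dexamethasone and DMSO; IC50 from Hill fit.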
Experiment [7] deals with Peroxisome proliferator-activated receptor gamma (Homo sapiens) (UniProt P37231). Kind of experiment: qHTS assay for small molecule agonists of peroxisome proliferator-activated receptor gamma signaling (AID 588536; active means well fitted curve in the direction sought with a large enough effect in the signal ratio, with a control signal flat, not every such curve was filed as active; the % refers to the signal ratio;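 further: 0% = DMSO basal wells and 100% = rosiglitazone at 2 µM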). In outline:
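Cells were plated and held 6–6.5 h at 37 C, then compounds were added as a titration series. After a further 16 h, CCF4 dye was loaded for 2 h at room temperature and emission at 460/530 nm recorded.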

For experiment [8], the target named is Voltage-gated inwardly rectifying potassium channel KCNH2 (Homo sapiens) (UniProt Q12809). Kind of experiment: qHTS Assay for Small Molecule Inhibitors of the Human hERG Channel Activity (AID 588834).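 Further: top concentration of the series differs between compounds; on the % scale 0 is the no-effect control and ±100 the full control effect; lower thallium flux fluorescence means stronger hERG block; nearly all actives have a fitted effect of over 50% in size.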 In outline: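 Thallium-flux (FluxOR) read-out on FDSS: fluorescence read 10 s before and 2 min after stimulation buffer. hERG-BacMam-transduced U2OS cells, compound exposure about 10 min. AC50 by standard Hill equation.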
Sequence of Voltage-gated inwardly rectifying potassium channel KCNH2 (Homo sapiens) (Q12809 whole entry, looked up): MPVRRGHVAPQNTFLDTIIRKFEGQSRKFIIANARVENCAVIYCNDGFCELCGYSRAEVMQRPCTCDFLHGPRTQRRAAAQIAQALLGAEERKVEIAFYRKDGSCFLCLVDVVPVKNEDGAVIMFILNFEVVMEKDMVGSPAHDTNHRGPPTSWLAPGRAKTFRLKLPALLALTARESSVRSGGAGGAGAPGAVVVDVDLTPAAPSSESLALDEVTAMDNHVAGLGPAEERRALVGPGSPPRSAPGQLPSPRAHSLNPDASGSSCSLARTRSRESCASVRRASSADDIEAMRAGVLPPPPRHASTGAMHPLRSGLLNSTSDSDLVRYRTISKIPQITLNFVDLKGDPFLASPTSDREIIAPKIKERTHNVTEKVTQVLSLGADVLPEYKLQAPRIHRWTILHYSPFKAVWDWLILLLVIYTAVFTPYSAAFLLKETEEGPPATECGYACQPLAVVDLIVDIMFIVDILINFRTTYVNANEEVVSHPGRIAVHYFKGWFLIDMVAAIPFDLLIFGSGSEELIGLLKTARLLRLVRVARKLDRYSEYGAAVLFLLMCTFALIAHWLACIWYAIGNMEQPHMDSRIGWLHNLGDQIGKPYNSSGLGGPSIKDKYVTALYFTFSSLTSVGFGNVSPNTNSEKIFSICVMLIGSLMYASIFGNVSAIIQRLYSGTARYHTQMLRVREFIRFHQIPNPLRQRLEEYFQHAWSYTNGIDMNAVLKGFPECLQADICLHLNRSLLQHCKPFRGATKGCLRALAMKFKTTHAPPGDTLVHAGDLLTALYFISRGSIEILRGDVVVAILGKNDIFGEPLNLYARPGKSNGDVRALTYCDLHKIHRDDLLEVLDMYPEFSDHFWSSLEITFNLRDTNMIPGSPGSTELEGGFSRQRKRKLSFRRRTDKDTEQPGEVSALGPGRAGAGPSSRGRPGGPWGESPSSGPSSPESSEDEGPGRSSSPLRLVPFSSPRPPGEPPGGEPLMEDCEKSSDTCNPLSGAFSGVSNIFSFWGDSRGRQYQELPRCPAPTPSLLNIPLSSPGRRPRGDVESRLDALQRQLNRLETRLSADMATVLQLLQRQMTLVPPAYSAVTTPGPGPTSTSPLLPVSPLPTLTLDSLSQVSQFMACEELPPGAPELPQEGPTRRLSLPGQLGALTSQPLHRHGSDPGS

The nature of experiment [9]: qHTS assay for small molecule agonists of the antioxidant response element (ARE) signaling pathway (AID 651741; active means well fitted activation curve with a large enough effect in the signal ratio; the % refers to the signal ratio; further: % of control where 0% means no effect). In outline:
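HepG2 ARE-bla reporter cells, 2,000/well; 5 h settle at 37 C/5% CO2; compound pin transfer (23 nL, DMSO); 16 h at 37 C; LiveBLAzer B/G FRET substrate, 2 h RT; fluorescence intensity read.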

Experiment [10] is described as follows: qHTS assay for small molecule activators of the nuclear factor-kappa B (NF-kB) signaling pathway (AID 651749; active means well fitted activation curve with a large enough effect in the signal ratio; the % refers to the signal ratio; further: % of control where 0% means no effect). To be noted: NF-kB-bla ME-180 cells, beta-lactamase FRET ratio, 16 h; stronger effect = higher value. In outline: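 NF-kB-bla ME-180 cells, 2,000/well; 23 nL compound or DMSO pinned; 16 hr, 37C/5% CO2; beta-lactamase FRET read-out.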
Experiment [11] in a line: qHTS assay for environmental chemicals that activate the Aryl hydrocarbon Receptor (AhR) signaling pathway (AID 651777). Further: % of control where 0% means no effect; nearly all actives have a fitted effect of over 15% in size. To be noted: 1A2-DRE human hepatoma cells, luciferase, 24 h; activation: stronger effect = higher value. In outline: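 Concentration–response screening used 1,200 1A2-DRE cells per well, 24 hr compound exposure (37 C, 5% CO2), and One-Glo luminescence as the AhR-driven CYP1A2 reporter signal.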

The nature of experiment [12]: Cell Viability - LYMP2-014 (AID 983).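 Further: plate controls were DMSO only for no effect and 92 µM tetraoctylammonium bromide for full effect; nearly all actives have a fitted effect of over 50% in size.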 In outline: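 Quantitative HTS in lymphoblastoid cells: 24 hr compound exposure, then CellTiter-Glo ATP luminescence. Positive control was tetraoctylammonium bromide, 6.4pM to 92 uM.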
Experiment [13] can be described thus: Cell Viability - LYMP2-024 (AID 988).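 Further: plate controls were DMSO only for no effect and 92 µM tetraoctylammonium bromide for full effect; nearly all actives have a fitted effect of over 60% in size.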 In outline: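 Cells at 2500 per well received compound for 24 hr after a 5 hr settling period. Viability was scored by CellTiter-Glo luminescence, with AC50 from Hill fits.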
For experiment [14], the target named is Peroxisome proliferator-activated receptor delta (Homo sapiens) (UniProt Q03181). Kind of experiment: qHTS assay for small molecule agonists of peroxisome proliferator-activated receptor delta signaling (AID 588534; calls by dose curve;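 further: 0% = DMSO basal wells and 100% = positive control agonist at 10 µM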). In outline: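 EC50 and efficacy values derive from Hill fits of a concentration series in a beta-lactamase reporter cell assay. Exposure is 18 hrs at 37 C, with CCF4 fluorescence as the readout.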
Sequence of Peroxisome proliferator-activated receptor delta (Homo sapiens) (Q03181 whole entry, looked up): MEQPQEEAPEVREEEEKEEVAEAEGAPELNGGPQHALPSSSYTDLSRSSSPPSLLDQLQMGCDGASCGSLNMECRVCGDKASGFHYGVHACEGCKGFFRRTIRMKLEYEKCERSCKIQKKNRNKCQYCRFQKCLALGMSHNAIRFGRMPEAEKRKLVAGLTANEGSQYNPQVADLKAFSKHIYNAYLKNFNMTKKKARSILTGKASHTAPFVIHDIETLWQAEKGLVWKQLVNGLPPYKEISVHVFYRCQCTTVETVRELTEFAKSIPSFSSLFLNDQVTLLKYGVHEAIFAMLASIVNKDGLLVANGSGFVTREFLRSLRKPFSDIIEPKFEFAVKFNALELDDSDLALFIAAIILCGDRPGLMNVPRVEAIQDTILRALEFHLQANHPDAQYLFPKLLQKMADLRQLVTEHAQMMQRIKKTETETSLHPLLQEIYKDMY

A short description of experiment [15]: qHTS assay for small molecule antagonists of peroxisome proliferator-activated receptor delta signaling (AID 588535; active means well fitted inhibition curve with a large enough effect in the signal ratio, with a control signal flat, not every such curve was filed as active; the % refers to the signal ratio;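 on max response: cells co-treated with a PPAR-delta agonist as stimulator during compound exposure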). The note with it: HEK293T PPARd-UAS-bla, beta-lactamase FRET ratio, 18 h; 460 nm channel. In outline: (§1)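 Beta-lactamase reporter read-out (405 nm excitation, 460/530 nm emission) after CCF4 loading for 2 hrs at RT. HEK293T PPAR-delta-UAS-bla cells, 2% charcoal/dextran FBS, compounds for 18 hrs at 37 C. Hill fit gave IC50 and efficacy.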

The target in experiment [16] is Peroxisome proliferator-activated receptor delta (Homo sapiens) (UniProt Q03181). Described as above. In outline:
as §1

Experiment [17] addresses Peroxisome proliferator-activated receptor gamma (Homo sapiens) (UniProt P37231). Nature of the experiment: qHTS assay for small molecule antagonists of peroxisome proliferator-activated receptor gamma signaling (AID 588537; active means well fitted inhibition curve with a large enough effect in the signal ratio, with a control signal flat, not every such curve was filed as active; the % refers to the signal ratio;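 further: reporter cells co-stimulated with 50 nM rosiglitazone agonist during compound treatment; % of control where 0% means no effect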). In outline:
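Read-out: CCF4 fluorescence (ex 405, em 460/530 nm) after 2 h at RT. Cells were HEK293 carrying a UAS-bla reporter and treated 16 h at 37 C with compound plus rosiglitazone (50 nM final). Normalized to rosiglitazone and DMSO.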

Experiment [18] is described as follows: qHTS assay for small molecule disruptors of the mitochondrial membrane potential - 5 hr assay (AID 651755; calls by dose curve; further: on the % scale 0 is the no-effect control and ±100 the full control effect; nearly all actives have a fitted effect of over 40% in size). In outline:
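Read-out: ratiometric Mito-MPS fluorescence, green monomer (ex 490/em 535) vs red mitochondrial aggregate (ex 540/em 590). HepG2 cells treated 5 hr at 37C before 30 min dye loading.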

Experiment [19] deals with Estrogen receptor (Homo sapiens) (UniProt P03372). Nature of the experiment: qHTS assay for small molecule antagonists of estrogen receptor alpha signaling (AID 588513; active means well fitted curve in the direction sought with a large enough effect in the signal ratio, with a control signal flat, not every such curve was filed as active; the % refers to the signal ratio; further: on the % scale 0 is the no-effect control and ±100 the full control effect). In outline: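 Beta-lactamase reporter, antagonist mode, HEK 293 GripTite cells; 0.5nM E2 stimulus, 18 h, 37 C; CCF4 dye 2 h RT; fluorescence. IC50 and efficacy from Hill fits, normalized to E2 and DMSO.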
Sequence of Estrogen receptor (Homo sapiens) (P03372 whole entry, looked up): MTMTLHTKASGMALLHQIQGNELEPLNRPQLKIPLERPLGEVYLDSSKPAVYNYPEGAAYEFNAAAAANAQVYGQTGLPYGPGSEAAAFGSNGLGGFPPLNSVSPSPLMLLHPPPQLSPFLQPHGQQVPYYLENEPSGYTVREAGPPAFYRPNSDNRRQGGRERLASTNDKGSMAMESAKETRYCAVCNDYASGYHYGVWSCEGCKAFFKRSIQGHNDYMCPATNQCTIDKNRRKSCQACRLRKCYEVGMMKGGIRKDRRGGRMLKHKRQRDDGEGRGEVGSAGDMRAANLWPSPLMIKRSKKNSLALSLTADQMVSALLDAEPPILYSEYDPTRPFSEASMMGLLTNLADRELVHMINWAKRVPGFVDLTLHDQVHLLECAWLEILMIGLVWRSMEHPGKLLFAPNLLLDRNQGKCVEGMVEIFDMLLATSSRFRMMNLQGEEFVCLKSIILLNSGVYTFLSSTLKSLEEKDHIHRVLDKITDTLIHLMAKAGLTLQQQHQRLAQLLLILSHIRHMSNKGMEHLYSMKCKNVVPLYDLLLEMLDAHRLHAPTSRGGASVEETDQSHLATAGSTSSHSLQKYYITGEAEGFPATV

Experiment [20] has the same target. Nature of the experiment: qHTS assay for small molecule agonists of estrogen receptor alpha signaling (AID 588514; calls by dose curve;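 further: 0% = vehicle only and 100% = reference agonist; nearly all actives have a fitted effect of over 70% in size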). In outline:
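Fluorescence from CCF4 cleavage reports ER-alpha-driven beta-lactamase expression in HEK 293 cells treated 18 hrs at 37 C. Data normalized to 17-beta-estradiol (20 nM) and DMSO, fitted to Hill equation.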

“And” between values parts separate entries of the source, which are not always exact repeats. Identical values can stand only once. Records with an inconclusive call do not appear. The source made the active and inactive calls. Unless noted, the call rests on the fitted dose curve; in most records, active means well fitted curve in the direction sought with a large enough effect; inconclusive means small, poorly fitted or top-dose-only effect, or another doubt; inactive means no such curve, though single readings can be large; an effect the other way counts as inactive or inconclusive.

Sequence of Glucocorticoid receptor (Homo sapiens) (P04150 whole entry, looked up): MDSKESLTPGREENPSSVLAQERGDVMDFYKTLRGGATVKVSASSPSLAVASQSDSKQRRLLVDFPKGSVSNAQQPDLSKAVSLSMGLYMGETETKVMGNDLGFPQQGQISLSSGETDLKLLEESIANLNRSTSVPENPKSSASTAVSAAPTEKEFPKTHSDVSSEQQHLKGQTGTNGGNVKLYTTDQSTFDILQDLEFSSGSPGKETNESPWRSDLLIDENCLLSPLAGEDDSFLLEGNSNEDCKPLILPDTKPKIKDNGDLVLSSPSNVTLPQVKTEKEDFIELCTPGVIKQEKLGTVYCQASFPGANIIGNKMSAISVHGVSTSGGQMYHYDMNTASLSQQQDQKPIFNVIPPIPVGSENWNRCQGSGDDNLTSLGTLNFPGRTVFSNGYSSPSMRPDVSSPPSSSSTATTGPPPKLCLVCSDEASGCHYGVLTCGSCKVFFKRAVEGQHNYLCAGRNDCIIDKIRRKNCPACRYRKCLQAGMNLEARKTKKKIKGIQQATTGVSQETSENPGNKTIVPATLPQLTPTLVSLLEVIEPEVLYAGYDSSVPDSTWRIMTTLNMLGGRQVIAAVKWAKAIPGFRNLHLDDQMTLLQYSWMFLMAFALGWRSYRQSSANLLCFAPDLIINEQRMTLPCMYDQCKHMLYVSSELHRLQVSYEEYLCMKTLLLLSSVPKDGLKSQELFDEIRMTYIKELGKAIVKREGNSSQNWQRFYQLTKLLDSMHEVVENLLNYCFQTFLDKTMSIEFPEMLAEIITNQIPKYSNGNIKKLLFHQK
Sequence of Peroxisome proliferator-activated receptor gamma (Homo sapiens) (P37231 whole entry, looked up): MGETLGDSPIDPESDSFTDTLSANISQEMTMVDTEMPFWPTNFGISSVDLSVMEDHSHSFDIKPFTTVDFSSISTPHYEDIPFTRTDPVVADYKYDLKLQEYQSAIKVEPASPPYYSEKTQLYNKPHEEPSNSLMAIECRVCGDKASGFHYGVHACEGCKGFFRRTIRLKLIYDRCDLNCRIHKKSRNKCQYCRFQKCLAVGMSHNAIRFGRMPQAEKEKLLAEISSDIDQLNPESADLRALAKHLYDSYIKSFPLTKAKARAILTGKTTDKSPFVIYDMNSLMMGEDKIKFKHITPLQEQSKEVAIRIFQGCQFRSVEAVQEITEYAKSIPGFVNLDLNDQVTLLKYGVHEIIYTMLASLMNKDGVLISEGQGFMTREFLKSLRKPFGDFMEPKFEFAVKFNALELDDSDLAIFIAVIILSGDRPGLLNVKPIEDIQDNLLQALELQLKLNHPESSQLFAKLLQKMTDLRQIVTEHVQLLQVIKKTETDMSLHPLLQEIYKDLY

For the compound `CN(C)N=O`, the Potency entry in [1], in experiment [2], in experiment [4], in experiment [8] and in [9] was “inactive” each time. Moreover, the compound was called inactive in experiment [3], in experiment [6] and in experiment [7]. Moreover, the activation in [5] was -2.94% (inactive); in experiment [10], -0.838% (inactive); in experiment [11], 0.336% (inactive).
With `CCN(CC)CCO`, the Potency entry in experiment [12], in experiment [4], in experiment [13], in experiment [17], in experiment [9] and in [18] was “inactive” each time. For the same compound, the figures for the activation in experiment [5], in [10] and in [11] were 6.4% (inactive), -0.22% (inactive) and 3.62% (inactive), respectively. In addition, the outcome in [6], in [14] and in [16] was inactive. The max response in experiment [15] was found to be 24%.
For the compound `CCCCCC[N+](=O)[O-]`, the Potency result in [1], in experiment [2], in [8] and in experiment [18] was “inactive” in each case. The compound was classed as inactive in experiment [3], in experiment [6] and in experiment [14]. In addition, the results for the activation in experiment [10] and in experiment [11] were 1.69% (inactive) and 0.0869% (inactive), respectively.
Regarding `ClCc1ccccc1`, the Potency result in experiment [1], in experiment [2], in experiment [12], in experiment [4], in experiment [13] and in [19] was “inactive” in each case. The Potency result in [20], in [8], in experiment [9] and in experiment [18] was “inactive” each time. Further, the compound was called inactive in experiment [3], in experiment [14], in experiment [16] and in experiment [7]. Besides, in experiment [15], the max response was -22.1%. Besides, in experiment [10], the activation is -0.661% (inactive).
Take `CN(C)C(=O)Nc1ccc(Cl)cc1`: the Potency result in experiment [1], in experiment [2], in [4], in experiment [13], in [17] and in [8] was “inactive” each time. Further, the Potency result in experiment [9] and in experiment [18] was “inactive” in each case. For the same compound, the outcome in experiment [3], in [6], in experiment [14], in experiment [16] and in [7] was inactive. Moreover, the activation is 8.83% (inactive) and -10.8% (inactive) in [5]; 2.75% (inactive) and -0.215% (inactive) in experiment [10]; 1.83% (inactive) and 5.75% (inactive) in [11]. For the same compound, the max response in [15] is -2.77% and 22.5%.
`[O-][Cl+2]([O-])O`: the Potency result in experiment [1], in experiment [2], in [12], in [4], in experiment [19] and in [20] was “inactive” throughout. Further, the Potency result in experiment [8] and in experiment [9] was “inactive” in each case. Besides, the compound was called inactive in experiment [3] and in [7]. Further, the activation in experiment [10] was -0.919% (inactive); in [11], 0.0972% (inactive).
For `CC(C)OC(=O)Cc1ccccc1`, the Potency result in [1], in experiment [2], in experiment [12], in experiment [4], in experiment [19] and in experiment [20] was “inactive” throughout. Moreover, the Potency result in experiment [8], in [9] and in experiment [18] was “inactive” throughout. Moreover, the compound was classed as inactive in [3] and in experiment [6]. In addition, in [5], the activation was 0.809% (inactive).
In the case of `N#CCc1ccccc1`, the Potency entry in experiment [1], in experiment [2], in experiment [13], in experiment [19], in experiment [20] and in experiment [17] was “inactive” in each case. The Potency result in experiment [8] and in experiment [18] was “inactive” each time. For the same compound, the compound was called inactive in experiment [3], in experiment [14], in [16] and in [7]. In experiment [15], the max response was -33.3%. In addition, the activation was 0.487% (inactive) in [10] and -0.841% (inactive) in experiment [11].
